What all share (experiment): NCI-60 one-dose screen, 48 h (100 = growth as untreated, 0 = no growth, -100 = all killed)
What all share (conditions): 10 µM unless noted

Test [1] relates to HCT-15 colon.
The test system of test [2] is HT29 colon.
The test system of test [3] is SNB-75 CNS.
The test system of test [4] is SNB-19 CNS.
Test [5] relates to U251 CNS.
The subject of test [6] is PC-3 prostate.
Test [7] has as its system SK-MEL-5 melanoma.
Test [8] has as its system UACC-62 melanoma.
Test [9] concerns LOX IMVI melanoma.
Test [10] deals with SK-MEL-28 melanoma.

This is part of a sample that, as a whole, favours compounds with a hit. Of some 83,000 tested, about 20% had one in any assay.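 Single-concentration screen, 48 h exposure, 96-well plates. Endpoint: percent growth. Below 10 = active.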 A number with no mark means an inactive call. The source made the active and inactive calls.

Among the data in PubChem BioAssay (NCI) are growth values, retold here.

Turning to `Cc1ccc(OCCOCCOCCOc2ccc(C)n(O)c2=S)c(=S)n1O`, the growth in test [1] was 35.8%; in test [2], 30%; in [3], 59.2%; in test [4], 33.8%; in test [5], 31.1%; in [6], 34.7%. Besides, the growth is 58.3% in test [7], 15.6% in [8], 30.5% in test [9] and 48.8% in test [10].

Take `Clc1ccc(Nc2ncc(Cc3cccc(Cl)c3Cl)s2)cc1`: the growth in test [1] was 92.3%; in test [2] it was 95.7%; in [3], 116%; in [4] it was 98%; in test [5], 85.7%; in test [6], 88%. The growth in test [7] is 97.1%; in [8], 81.6%; in [9], 97.7%; in test [10], 95.6%.

As for `CCCC(=O)NC(c1ccc2c(c1)OCO2)c1cc(Cl)c2cccnc2c1O` (stereo not given), the growth is 30.9% in test [1]; 21.2% in test [2]; 6.73% (active) in test [3]; 23.7% in test [4]; 17.3% in [5]; 34.5% in test [6]. Also, the growth in test [7] is 37.5%; in [8], 11%; in [9], 23.4%; in test [10], 46.1%.

`COc1cc(OC)c2c(=O)c3c(CC=C(C)C)cc(OC)c(O)c3oc2c1`: the growth in [1] is 59.8%; in [2], 95.4%; in [3], 60%; in test [4], 92.7%; in test [5], 85.1%; in test [6] it was 99.2%. Further, the growth is 76.4% in [7], 75.2% in test [8], 82% in test [9] and 88.4% in test [10].

As for `C[C@@H]1CN(c2cnc(C(=O)Nc3cc(F)cc4cccnc34)cn2)C[C@H](C)N1`, the growth in test [1] is 35.7%; in test [2], 35.5%; in test [3], 69%; in test [4], 92.4%; in test [5], 76.6%; in [6], 21.2%. The growth was 102% in test [7], 94.3% in [8], 72.7% in test [9] and 94% in [10].

Turning to `CCCCCCCCn1ccc2cc(NC(=O)CN3CCN(c4cc(C)nc(Cl)n4)CC3)ccc21`, the growth was 76.3% in [1]; 77.3% in test [2]; 82.9% in test [3]; 88.9% in [4]; 89.5% in [5]; 61.4% in test [6]. Also, the growth is 59.3% in test [7], 64.5% in [8], 94.2% in [9] and 90.9% in test [10].

As for `CCOc1ccc(/C=C/C(=O)c2cccc(OCCCOc3cccc(C(=O)/C=C/c4ccc(OCC)cc4)c3)c2)cc1`, the growth is 75.9% in test [1]; 94.2% in test [2]; 83.9% in test [3]; 92.1% in test [4]; 103% in test [5]; 75.2% in test [6]. The growth in test [7] is 75.2%; in [8], 57.9%; in test [9], 83.5%; in test [10] it was 87.1%.

On to `Nc1ncnc2c1N=C(c1ccc(Cl)cc1)CC(c1cccc(Nc3ccnc4cc(Cl)ccc34)c1)N2` (stereo not given), for which the growth was 21.1% in [1]; 36.3% in test [2]; 60.4% in test [3]; 79.6% in test [4]; 50% in [5]; 55.4% in test [6]. The growth is 61.9% in test [7], 81.2% in test [8], 45.5% in test [9] and 86.8% in [10].

As to `Cn1c(C#N)ccc1-c1ccc(F)c(NC(=O)c2ccc(F)cc2)c1`, the growth in test [1] is 66.6%; in test [2], 47.5%; in test [3] it was 71.4%; in [4], 84.1%; in test [5] it was 73.4%; in test [6], 80.9%. Also, the growth in [7] was 75.9%; in [8], 60.8%; in test [9] it was 69.8%; in [10], 86.5%.

Regarding `O=C(Nc1cc(Cl)cc(Cl)c1)Oc1c(Cl)c(Cl)c(Cl)c(Cl)c1Cl`, the growth in [1] was 77.8%; in test [2] it was 73.2%; in test [3], 71.3%; in test [4] it was 66.1%; in test [5], 62.9%; in [6], 42.2%. In addition, the growth in test [7] was 41.5%; in test [8], 65.7%; in test [9] it was 72.5%; in test [10], 84.8%.

In the case of `Nc1c(Br)cc2c(c1Br)Cc1cc([N+](=O)[O-])ccc1-2`, the growth in test [1] is 104%; in test [2] it was 110%; in [3], 75.3%; in test [4], 94.5%; in [5], 95.5%; in test [6], 87.9%. Further, the growth in test [7] is 91.4%; in test [8], 89.1%; in test [9] it was 102%; in test [10], 113%.

On to `COc1ccc(-c2cc(-c3cccnc3)nc3sc4c(N)c(C(C)=O)c(-c5ccccc5)nc4c23)cc1OC`, for which the growth in [1] is 73.6%; in test [2] it was 52.5%; in test [3], 63.5%; in test [4], 86%; in test [5], 55.6%; in test [6], 54.9%. Moreover, the growth in [7] was 39.4%; in test [8], 75.5%; in [9], 75.5%; in test [10], 70%.

Turning to `COc1ccc2c(c1)CC[C@@H]1[C@@H]2CC[C@]2(C)C3C(=CC(COC(C)=O)C4C(=O)N(c5ccc(Cl)cc5)C(=O)C43)C[C@@H]12` (stereo not given in full), the growth in test [1] was 94.3%; in test [2], 90%; in [3], 90.5%; in test [4], 110%; in [5], 102%; in test [6], 82%. The growth in [7] is 93.4%; in [8], 83.2%; in [9], 94%; in test [10], 106%.
